Source: PubChem (National Center for Advancing Translational Sciences (NCATS))
Only some compounds are listed: those with a hit (about 8% of all), similar ones and a draw of the others.
HT1080-NT tox: kills 2HG-producing HT-1080-NT fibrosarcoma cells | HT-1080-NT fibrosarcoma viability, CellTiter-Glo ATP luminescence, 48 h | 360,000 compounds, 1.6% hits | Potency, µM (top dose mostly 46.1 µM), for inactives: at the top dose activity, negative = less viability, hits mostly cytotoxic;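 note: NT is the 2HG producing partner of a matched IDH1 knockdown line; 0% = DMSO-treated cells and -100% = media-only wells without cells; nearly all actives have a fitted effect of over 55% in size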
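HT-1080-NT; 750 cells/well; 5% FBS RPMI; 48 h compound, 37 degrees C; CellTiter-Glo luminescence; curve fitting and curve-class assignment.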
MCF10A rereplic: induces DNA re-replication in MCF 10a normal breast cells; MCF 10A DNA re-replication, Hoechst nuclear intensity, 48 h; 350,000 compounds, 2.9% hits; Potency, µM (top dose mostly 46.1 µM), for the others: at the top dose activity, positive = re-replication, hits mostly activators; note: % of control where 0% means no effect; nearly all actives have a fitted effect of over 50% in size
KB-V1 MDR tox: kills drug-selected multidrug resistant KB-V1 cells; AID 1347076; KB-V1 MDR cells viability, CellTiter-Glo, 72 h; Potency, µM (top dose mostly 46.1 µM), actives largely listed as cytotoxic; 400,000 compounds, 3.4% hits; note: % is set by controls: 0 for no effect and ±100 for the full control effect; nearly all actives have a fitted effect of over 60% in size
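Readout: CellTiter-Glo luminescence, 10 min after addition. Cells: KB-V1 MDR subline, 72 h at 37 degrees C with compound. Analysis: corrected, normalized data fitted to concentration-effect curves.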
SW480 rerep: inducers of DNA re-replication in SW480 colon cancer cells; AID 624297; Potency, µM (titrated, usually from 46.1 µM), without a hit: at the highest dose re-replication activation, most hits filed as activators; SW480 DNA re-replication, Hoechst DNA content imaging, 48 h; 340,000 compounds, 1.8% hits; note: % of control where 0% means no effect; nearly all actives have a fitted effect of over 55% in size
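250 cells/well; 23 nL cpd via pin tool; 48 hr, 37 C, 5% CO2; Hoechst 40 min; imager read of total nuclear intensity, ex 405/em 500-530 nm.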
HT1080 IDH1KD tx: HT-1080 IDH1 knockdown cell toxicity (counter line); HT-1080 IDH1 knockdown viability, ATP luminescence, 48 h; Potency, µM (series often up to 46.1 µM), for inactives: top-dose activity, negative = toxicity, most hits filed as cytotoxic; 360,000 compounds, 2% hits; AID 686971;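 note: 0% = DMSO wells and -100% = cell-free medium wells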
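IDH1KD HT-1080 cells, 750/well, RPMI + 5% FBS; compound pinned after 2 h settling; 48 h, 37 °C; CellTiter-Glo luminescence; % activity normalised to DMSO and no-cell wells; curves fitted, classed by r2 and efficacy.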
KB-3-1 tox: kills parental KB-3-1 adenocarcinoma cells; KB-3-1 viability, CellTiter-Glo ATP luminescence, 72 h; Potency, µM (top dose mostly 46.1 µM), most hits filed as cytotoxic; 400,000 compounds, 1.4% hits; note: % is set by controls: 0 for no effect and ±100 for the full control effect; nearly all actives have a fitted effect of over 60% in size
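Viability of parental KB-3-1 cells, measured by CellTiter-Glo luminescence, followed a 72 h incubation at 37 °C with pinned compounds in phenol-red-free DMEM containing 10% FBS.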
Numbers without * were called inactive; i = inactive; ? = inconclusive; . = no result given; [ ] = another dose, or the depositor's remark. Calls come from the whole dose curve; as a rule, active = well fitted curve in the direction sought with a large enough effect; inconclusive = small, poorly fitted or top-dose-only effect, or another doubt; inactive = no such curve, though single readings can be large; an effect the other way counts as inactive or inconclusive. Potency is the fitted concentration of half-maximal effect.

SMILES | HT1080-NT tox | MCF10A rereplic | KB-V1 MDR tox | SW480 rerep | HT1080 IDH1KD tx | KB-3-1 tox
Cc1nc2cc(C(F)(F)F)ccc2n1C1CCN(Cc2nnnn2CCc2ccccc2)CC1 | 18µM* | ? | ? | -2% | ? | ?
C=CCn1c(O)c(C(C)=Nc2ccc(N(CC)CC)cc2)c(=O)[nH]c1=O | ? | ? | 12µM* | 15µM* | ? | 5.8µM*
CC(C)=CC1C(C(=O)OCc2coc(Cc3ccccc3)c2)C1(C)C (stereo unspecified) | . | ? | . | -1% | . | .
CCN(CC)c1ccc(N=Cc2c(O)n(-c3ccccc3C)c(=O)[nH]c2=O)cc1 | ? | -6% | i | 3% | ? | i
O=C(O)c1ccccc1-c1c2cc(Br)c(=O)cc-2oc2[c]([Hg])c(O)c(Br)cc12 | . | 0%[20.6 µM] | . | -15%[20.6 µM] | . | .
O=[N+]([O-])c1ccccc1-c1cc(-c2ccccc2)cc(-c2ccccc2)[n+]1Cc1ccccc1Cl | 7.3µM* | ? | i | ? | 10µM* | 9.2µM*
COc1ccc(OC)c(NC(=O)Cn2cc(C(=O)c3ccccc3F)c3ccccc32)c1 | . | . | i | . | . | ?
O=C(NN=Cc1ccc(N(CCCl)CCCl)cc1)C(=O)c1c[nH]c2ccccc12 | -18% | 16µM* | i | ? | ? | ?
O=C(Nc1ccc(F)c(Cl)c1)N(Cc1ccc2c(c1)OCO2)C1CCN(Cc2ccccc2)CC1 | . | . | i | . | . | i
Nc1ccc(N2CCN(Cc3ccccc3Cl)CC2)c(Cl)c1 | 1% | 21µM* | i | 2% | -9% | ?
c1cc2c(c(NC3=NCCN3)c1)CCCC2 | . | 0% | . | -5% | . | .
CCCOP(=O)(c1ccc(N(C)C)cc1)C(O)c1ccc(Cl)cc1Cl (stereo unspecified) | -1% | 15% | ? | 1% | ? | i
Cc1ccnc(NS(=O)(=O)c2cc([N+](=O)[O-])ccc2C)c1 | 17% | 4% | i | ? | 11% | i
CCOC(=O)Cn1cc([N+](=O)[O-])nc1[N+](=O)[O-] | -2% | 14% | i | 23µM* | -2% | i
O=C1CN=C(c2ccc(Br)cc2)c2oc3ccccc3c2N1 | 15µM* | ? | i | -1% | 12µM* | i
CN(C)C(=O)Oc1cc(OC(=O)N(C)C)cc([C@@H](O)CNC(C)(C)C)c1 | . | 1%[20.6 µM] | . | -4%[20.6 µM] | . | .
Oc1c(Br)cc(Br)cc1Oc1ccc(Br)cc1Br | . | 5.8µM* | . | 5% | . | .
CCCCOCCCn1c(N)c(C(=O)OCCOC)c2nc3ccccc3nc21 | 2% | 0% | i | ? | 6% | i
CCCCn1c(/N=C/c2c[nH]c3ccccc23)nc2ccccc21 | ? | 12µM* | i | 18µM* | ? | i
c1ccc(C2(N3CCCCC3)CCCCC2)cc1 | 8% | 0% | i | -8% | -4% | i
CCOCCC(=O)Nc1ccc2c(c1)c(=O)n(C)n2Cc1cccc(C(F)(F)F)c1 | ? | . | i | . | 14% | i
CC(C)c1c(CN(C)[C@@H](C)Cc2ccccc2)n(C)n(-c2ccccc2)c1=O | . | 7%[20.6 µM] | . | 13%[20.6 µM] | . | .
O=C1NC(=S)NC(=O)C1=Cc1cccn1-c1ccc(O)cc1 | ? | ? | i | -10% | 23µM* | ?
CCc1ccc(-n2nc(C)c3c2NC(=O)CSC3c2ccc(OC)cc2OC)cc1 (stereo unspecified) | . | . | i | . | . | ?
Cc1cc(=O)oc2cc3c(cc12)CCCN3 | 7% | 7.3µM* | i | ? | 0% | i
SMILES | HT1080-NT tox | MCF10A rereplic | KB-V1 MDR tox | SW480 rerep | HT1080 IDH1KD tx | KB-3-1 tox
COCCCn1c(N)c(C(=O)NCCC(C)C)c2nc3ccccc3nc21 | -22% | ? | 23µM* | ? | ? | ?
CCCOP(=O)(c1ccccc1)c1ccccc1 | ? | ? | i | ? | ? | i
CCN(CC)c1ccc2c(cc1=O)[C@@H](NC)CCc1cc(OC)c(OC)c(OC)c1-2 | 1.3µM* | 1.3µM* | 6.5µM* | 1µM* | ? | 0.92µM*
Cc1cccc(N=C2c3cc([N+](=O)[O-])ccc3-c3c2cc([N+](=O)[O-])cc3[N+](=O)[O-])c1 | -3% | 18µM* | ? | 18µM* | -13% | 15µM*
Cc1ccccc1Cn1cnc2c(oc3ccccc32)c1=O | -9% | ? | ? | 1% | -14% | i
CCCCn1c(O)c(C(CC)=NC(C)c2ccccc2)c(=O)[nH]c1=O (stereo unspecified) | ? | ? | i | ? | ? | i
CC(=O)c1cn(CC(=O)NCCc2c[nH]c3ccccc23)c2ccccc12 | -5% | ? | 15µM* | 15% | -12% | ?
CC(=O)OCC(=O)[C@@H]1CC[C@H]2[C@H]3CC[C@H]4C[C@@H](O)CC[C@]4(C)[C@@H]3C(=O)C[C@@]12C | . | 2%[20.6 µM] | . | -1%[20.6 µM] | . | .
Cc1cccc(OCCn2cccc2/C=C2/C(=O)NC(=O)N(Cc3ccco3)C2=O)c1 | 0% | ? | i | -2% | 4% | i
C=CCOC(Cn1ccnc1)c1ccc(Cl)cc1Cl (stereo unspecified) | -4% | ? | i | -8% | 1% | i
CC(C)CCOP(=O)(c1ccc(N(C)C)cc1)C(O)c1c(Cl)cccc1Cl (stereo unspecified) | -1% | ? | i | -8% | -14% | i
CCOc1ccc2nc(N3CCC(C(=O)N4CCC5(CC4)OCCO5)CC3)sc2c1 | -26% | 13% | 2.9µM* | 26% | -27% | ?
O=C(O)COc1ccc(Cl)cc1Cl | 12% | 8% | i | 23% | 0% | i
COC(=O)C1=C(c2cc3ccccc3o2)C[C@@H]2CC[C@H]1N2C(=O)N1CCCCC1 | ? | ? | ? | 12µM* | 10µM* | 5.8µM*
Oc1ccc(-c2csc(-c3ccccc3)n2)cc1O | 11µM* | 2% | 15µM* | -7% | 10µM* | ?
O=C1/C(=C/c2ccc(N(CCCl)CCCl)cc2)Cc2ccccc21 | . | . | i | . | . | i
COc1ccccc1N1CCN(Cc2c(F)cccc2F)CC1 | 19% | -1% | 15µM* | 1% | -26% | i
CCOP(=O)(CCP(=O)(OCC)OCC)OCC.C[CH2][Sn]([Cl])([Cl])[CH2]C | ? | ? | ? | ? | 4.6µM* | ?
